Screening data from PubChem BioAssay.
Only some compounds are listed: those with a hit (about 4.8% of all), similar ones and a draw of the others.
tim23-1 inh – tim23-1 yeast growth inhibition. S. cerevisiae tim23-1 growth, BacTiter-Glo luminescence, 24 h. hit rate 1.3% among 330,000. inhibition, % at 20 µM;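 active = growth inhibition of the mutant yeast at or above 50%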;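 note: temperature-sensitive mutant grown at 25 °C; plate controls were DMSO-treated mutant yeast for no effect and medium wells lacking yeast for full effect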
tim10-1 inh – growth inhibitors of tim10-1 mutant yeast; S. cerevisiae tim10-1 ts strain growth, BacTiter-Glo, 24 h; inhibition, % at 20 µM; hit rate 2.2% among 330,000;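 active = inhibition of at least 40%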;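 note: mutant grown at 25 °C; 0% = DMSO wells with yeast and 100% = wells holding no yeast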
PfHsp90 set2 – inhibits growth of yeast expressing Plasmodium falciparum Hsp90. S. cerevisiae expressing PfHsp90, BacTiter-Glo ATP, 48 h; yeast lacking PDR1 and PDR3 efflux regulators. inhibition, % at 9.4 µM. hit rate 0.32% among 310,000. AID 504621;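 active = every replicate shows inhibition above about 80%, whatever the replicate mean, limit read from the data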;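 note: 0% = DMSO neutral controls and 100% = 20 µM radicicol positive controls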
TIM10 inh – growth inhibitors of TIM10 yeast strain | S. cerevisiae TIM10 strain growth, BacTiter-Glo luminescence, 24 h | inhibition, % at 10 µM | hit rate 1.4% among 330,000 | AID 463195;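 active = inhibition of 40% or more at the single tested concentration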;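 note: wild-type TIM10 isogenic control strain grown at permissive 25 °C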
NALP1 yeast inh – NALP1 inhibition. S. cerevisiae NALP1/ASC/caspase-1 growth, X-gal OD620, 72 h. inhibition, % at 10 µM. hit rate 0.61% among 280,000; in the data active = inhibition mostly above about 24%, no sharp cut-off; inactive = mostly below about 32%
SKKanGAS inh – inhibitors of SKKanGAS S. pyogenes growth in kanamycin (SK-promoter or general growth effect) | BacTiter-Glo, 6 h | inhibition, % at 7.5 µM | hit rate 1.3% among 300,000 | AID 1662;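 active = mean replicate score, as percent of positive control median, at least 50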;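 note: strain carries kanamycin resistance gene driven by streptokinase promoter and grows in 40 µg/ml kanamycin; loss of luminescence reflects streptokinase promoter inhibition or plain growth inhibition; 0% = median of DMSO wells and 100% = positive control at its reference dose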
Starred values were filed as active, the others as inactive; ? = inconclusive; · = no result given; ! = a repeat was not active.

SMILES	tim23-1 inh	tim10-1 inh	PfHsp90 set2	TIM10 inh	NALP1 yeast inh	SKKanGAS inh
O=C(CNC1CCCC1)Nc1ccc(N2CCCCCC2)cc1	-1	2	-3	3	30*	-5
Cc1c(S(=O)(=O)N2CCN(c3cccc(C(F)(F)F)c3)CC2)c(=O)n(C)c(=O)n1C	8	8	-13	2	·	-1
CCCCN(CCCC)Cc1cc2ccccc2c2c1COC2	-9	-15	-9	-4	44*	3
S=c1[nH]nc(C2CCCCC2)n1/N=C/c1ccc(Br)cc1	11	33	-11	23	-14	4
CCCn1c(NC(=O)c2cccc(C)c2C)nc2ccccc21	24	20	-32	30	-16	52*
CCN(CC)S(=O)(=O)c1ccc(C(=O)OCC(=O)c2ccc3c(c2)NC(=O)CO3)cc1	-5	6	·	-2	10	-5
CCC(C)Sc1cccc(-c2nc3ccc(C)cn3c2NC2CCCCC2)c1 (stereo not drawn)	28	16	10	11	·	5
CC(C)=CCc1c(O)cc2oc3c(CC=C(C)C)c(O)c(O)c(CC=C(C)C)c3c(=O)c2c1O	15	13	13	-4	-7	101*
Oc1ccc(O)c(/C(=N/Nc2ccccc2)c2ccccc2)c1	24	39	·	26	42*	1
Cc1ccc(N=CC2=C(O)CC(c3ccccc3Cl)CC2=O)cc1 (stereo not drawn)	21	33	·	24	-11	2
Cc1ccc(OCC(=O)N/N=C/c2ccc3c(c2)OCO3)cc1C	·	·	15	·	18	42
O=C(NC1CC1)c1cc2cc(Br)ccc2s1	8	-2	16	3	30*	-3
CN1/C(=C\C(=O)COc2ccc3c(c2)OCO3)C(C)(C)c2ccccc21	17	16	-3	21	25	14
COc1ccc(CCNC(=O)CN2C(=O)NC(c3ccccc3)(c3ccccc3)C2=O)cc1	11	10	-6	-1	·	·
CCC(C)(C)NC(=O)CN(C(=O)CCC(=O)Nc1nccs1)c1cccc(C)c1	14	6	25	1	0	9
COc1cccc(OCCOCC(O)CN2CCN(Cc3ccc(Cl)cc3)CC2)c1 (stereo not drawn)	-7	-29	-23	-15	36	0
CC(C)c1ccc(-n2cccc2/C=C2/C(=N)N3C=CSC3=NC2=O)cc1	-7	32	-9	12	8	94*
CNC(=O)c1cc2cc(Br)ccc2s1	9	17	·	13	9	16
CC(C)(C)NC(=O)C(c1ccncc1)N(Cc1cccs1)C(=O)c1csnn1 (stereo not drawn)	1	10	-28	-6	·	11
Cc1sc2ncnc(NCC3(N4CCOCC4)CCCCC3)c2c1C	17	3	-10	-62	44*	3
O=C(N/N=C/c1ccc([N+](=O)[O-])s1)c1ccccc1	7	-27	-33	-3	-3	15
CCCCCC1CC(CC/C(C)=N/NC(N)=O)C(=O)O1 (stereo not drawn)	11	0	1	7	0	-10
COCCCNC(=O)c1ccc2nc(Cc3ccc(OC)cc3)oc2c1	16	7	2	-4	25*	-7
O=C(NCCC1=CCCCC1)c1cnccn1	5	30	42	-7	16	6
CCCn1c(=O)c(C(=O)NNC(=O)c2ccccc2Cl)c(O)c2ccccc21	37	-43	9	16	-13	86*
SMILES	tim23-1 inh	tim10-1 inh	PfHsp90 set2	TIM10 inh	NALP1 yeast inh	SKKanGAS inh
COc1ccc(CCN2C(=O)c3[nH]nc(-c4ccccc4O)c3C2c2cccc(Cl)c2)cc1 (stereo not drawn)	31	33	-15	6	19	71*
O=C(O)c1ccc(N2C(=O)/C(=C/c3ccc(-c4ccc([N+](=O)[O-])cc4)o3)C=C2c2ccccc2)cc1	32	33	-37	40	15	104*
O=C1/C(=N\S(=O)(=O)c2cccs2)C([n+]2cccc(Cc3ccccc3)c2)=C([O-])c2ccccc21	-19	-13	-8	-27	-7	106*
COc1ccc2c(c1)C(=O)N1[C@H]3c4cc(C)ccc4OC[C@@H]3[C@H](c3ccccc3)[C@]1(C)C(=O)N2	-10	29	-24	-9	·	·
CCN(CC(=O)NC(C)(C)C)C(=O)COc1c(Cl)cc(Cl)c2ccc(C)nc12	30	22	-33	19	16	87*
COCCCn1c(O)c(/C=C2\N=C(C#N)C(=Nc3ccc(C)cc3)O2)sc1=S	13	9	0	11	8	53*
Cc1cccc(C(=O)NNC2=C(C(=O)C(F)(F)F)CCC2)c1O	19	-40	8	-33	-7	104*
Cc1ccc(S(=O)(=O)NCCC(=O)NNC(=O)COc2ccc(Br)cc2)cc1C	-1	-10	15	-10	·	·
CCCc1c(C)c(C#N)c2nc3ccccc3n2c1NCCCN1CCOCC1	3	21	·	-7	-10	0
COc1ccc(/C=C/C(=O)NCCSCc2ccco2)cc1OC	15	8	4	10	39*	3
CN(C)c1ccc(/C=C(\C#N)C(=O)c2ccccc2)cc1	·	·	5	·	37*	-3
CCOc1cc(CNCC(C)C)cc(Cl)c1OCc1ccccc1	7	-16	21	13	36*	-14
COc1ccc(N2CCN(c3ccnc4cc(Cl)ccc34)CC2)cc1	46	16	2	16	-1	4
COc1cc(C)c(Cl)c(C)c1S(=O)(=O)NCc1cccnc1	8	20	13	-1	-10	-2
CCC(Oc1ccccc1)C(=O)NCCCN1CCOCC1 (stereo not drawn)	-8	-17	-2	0	-3	-1
COc1ccc(C(=O)NCC(=O)OCC(=O)N2N=C(c3ccc(Cl)cc3)CC2c2ccco2)cc1OC (stereo not drawn)	18	22	-19	4	14	76*
N#Cc1ccc(OCCN2CCc3ccccc3C2)cc1	4	18	7	9	·	-9
O=C(NCCCN1CCN(CCCNC(=O)c2ccc3c(c2)OCO3)CC1)c1ccc2c(c1)OCO2	6	0	·	-13	28*	-4
O=C(c1cc(-c2ccco2)nc2ccccc12)N1CCN(c2ccc(F)cc2)CC1	38	16	-12	-7	19	5
O=C(COC(=O)C12CC3CC(CC(Br)(C3)C1)C2)NNC(=O)c1ccccc1	11	-7	-45	-4	·	·
Cc1ccc(C(=O)Nc2nnc(-c3ccco3)o2)cc1C	11	39	-13	25	6	?
